High-throughput results (PubChem BioAssay)
D2 ag-1 – human D2 receptor agonism in beta-arrestin assay; P14416; DiscoveRx PathHunter D2 beta-arrestin, luminescence, 90 min; 100% = 57 uM dopamine signal; activation, % (concentration not given with the values); actives 0.084% (n = 360,000); AID 624465; in the data active = activation above about 40%; inconclusive = between about 15% and that limit
Target sequence (P14416 whole entry, looked up): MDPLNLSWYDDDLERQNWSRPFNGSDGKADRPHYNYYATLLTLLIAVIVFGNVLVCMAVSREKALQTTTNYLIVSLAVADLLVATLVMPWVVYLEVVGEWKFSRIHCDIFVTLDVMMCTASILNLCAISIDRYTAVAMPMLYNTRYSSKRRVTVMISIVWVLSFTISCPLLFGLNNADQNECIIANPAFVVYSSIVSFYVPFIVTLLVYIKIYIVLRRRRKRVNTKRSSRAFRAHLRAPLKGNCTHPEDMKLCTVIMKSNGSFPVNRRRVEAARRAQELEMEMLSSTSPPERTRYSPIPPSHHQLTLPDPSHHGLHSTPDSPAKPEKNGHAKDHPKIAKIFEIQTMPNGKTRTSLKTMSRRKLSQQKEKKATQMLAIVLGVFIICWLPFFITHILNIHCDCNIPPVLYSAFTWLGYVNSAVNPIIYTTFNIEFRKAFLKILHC
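Agonist mode: compounds alone added to overnight-plated D2 PathHunter cells for 90 min at 37 C, with 57 uM final dopamine (EC100) defining full response. Beta-arrestin recruitment detected by chemiluminescent reagent, read after 1 h at ambient temperature.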
D2 PAM-1 – D2 dopamine receptor (human) potentiation | P14416 | potentiation, % at 10 µM | HEK293 T-REx D2, calcium flux, EC20 dopamine potentiation | actives 0.34% (n = 340,000);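 active = potentiation over 3 SD above the plate norm, cut at about 30% in these data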; note: 0% is about no effect
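Cells plated with tetracycline inducer and held overnight at 30 C; calcium dye loaded 30–90 min at room temperature; baseline taken, compound added and read 180 s; EC20 dopamine then added and read 180 s.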
D2 antag – D2 dopamine receptor (human) antagonism; actives 2% (n = 340,000); P14416; inhibition, % at 10 µM; HEK293 TREx D2 cells, calcium flux, dopamine EC80; in the data active = inhibition above about 30%; inactive = below that, where a call was filed; note: 0% is about no effect
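Read-out: kinetic calcium fluorescence (1 cycle/s) in inducible HEK293 T-REx D2 cells after an EC80 dopamine addition that followed 180 s compound preincubation. Loss of the dopamine response indicates antagonism.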
LDHA block – blocks human lactate dehydrogenase A; P00338; purified LDHA, NADH/diaphorase-resazurin fluorescence; hits give low values; AID 1347041; actives 0.15% (n = 480,000); activity change, % (values are at about 110 or 230 µM); in the data active = activity change below about -30%; inconclusive = mostly about -25% to -30%;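 note: plate controls were DMSO wells for no effect and wells without enzyme for full effect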
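Remaining NADH was detected by diaphorase (0.133 mg/mL) converting 37 µM resazurin to fluorescent resorufin, read at 0 and 20 minutes. The preceding 5-minute room-temperature reaction used 2 nM LDHA, 0.2 mM sodium pyruvate and 0.06 mM NADH at pH 7.4.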
D2 PAM-2 – human D2 receptor positive allosteric modulation. P14416. DiscoveRx D2 beta-arrestin cells, luminescence, 90 min; 100% = 57 uM dopamine signal. potentiation, % (no concentration beside the values). actives 0.23% (n = 360,000). AID 624464; in the data active = potentiation above about 50%; inconclusive = mostly about 30% to 49%
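PathHunter beta-arrestin assay in DiscoveRx D2 cells. Compounds were added with an EC20 of dopamine (50 nM final) for 90 min at 37 deg C. Luminescence was read 1 h after detection reagent, with 57 uM dopamine as the EC100 control.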
D2 ag-2 – D2 dopamine receptor (human) agonism | P14416 | HEK293 T-REx D2 cells, calcium flux agonist mode | activation, % at 2 µM | actives 0.53% (n = 340,000);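 active = activation over 3 SD above normal in the single-dose calcium agonist read, cut at about 30% in these data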; note: 0% is about no effect
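HEK293 Trex D2 cells, tetracycline-induced, o/n 30 C 5% CO2; no-wash Ca dye, RT 30–90 min; 10-cycle baseline, 23 nl cpd added, kinetic Ca read 180 s; agonist hits = positive Ca response.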
An asterisk follows results filed as active; ? = inconclusive; . = no result shown; ! = a repeat was not active. This is a sample that favours compounds with a hit; in the whole collection about 2.1% have one here.

SMILES	D2 ag-1	D2 PAM-1	D2 antag	LDHA block	D2 PAM-2	D2 ag-2
CC(=O)Nc1ccc(OCC(O)CN2CCN(c3cc(Cl)ccc3C)CC2)cc1 (stereo not drawn)	-3	-25	93*	8	-21	19
O=C(Nc1ccc2c(c1)OCCO2)c1cccc2nc3ccccc3nc12	-3	34*	-28	-4	-2	0
O=C(c1ccccc1OCc1nc(-c2ccccc2)no1)N1CCC(N2CCCCC2)CC1	.	.	.	-1	.	.
N#CC1=C(N)S[C@H](C(=O)C23CC4CC(CC(C4)C2)C3)[C@H]1c1ccncc1	5	31*	4	9	14	1
O=C(CSCC(=O)NC1CC1)Nc1ccc2ccccc2c1	0	-21	35*	3	-29	1
COC(=O)c1sc(S(=O)(=O)Nc2ccc(Br)cc2)c(C(=O)OC)c1C	0	0	8	1	-20	0
CC(C)Cn1c(Cn2cccn2)nc2cc(NC(=O)c3ccccc3)ccc21	.	.	.	0	.	.
Clc1ccc(-c2onc3ccc(-c4ccccc4)cc23)cc1	.	.	.	5	.	.
O=C(CSc1nnc(C2CC2)n1Cc1ccccc1)N1CCN(S(=O)(=O)c2ccccc2)CC1	-3	-1	-5	-3	6	1
O=C(COC(=O)c1ccc([N+](=O)[O-])o1)Nc1cccc(S(=O)(=O)N2CCOCC2)c1	0	-4	2	1	21	0
CC1=C(C)CC(C(=O)NC2CCCC2)C(C(=O)O)C1 (stereo not drawn)	-2	5	-4	0	0	0
COc1ccccc1/C=N/NC(=O)c1ccc(Br)cc1	-1	-13	72*	-7	-15	-1
Cc1ccccc1CN1C[C@@H]2C[C@@H](c3cnc(N4CCOCC4)s3)N3CCC[C@@]23C1=O	1	1	37*	5	-7	1
CN(CC(=O)Nc1ccccc1Cl)C(=O)COC(=O)c1ccc([N+](=O)[O-])cc1Cl	?	-7	-3	0	53*	-1
CN1OC[C@@H]2CN(S(=O)(=O)c3cccc4ccccc34)[C@H](c3ccc(-c4ccccc4)cc3)C[C@@H]21	-10	.	.	-30*	-4	.
Cc1nc2ncnn2c(N2CCN(c3cccc(C(F)(F)F)c3)CC2)c1C	2	.	.	-4	-6	.
COC(=O)c1ccc(CNCC(=O)Nc2ccc(C(=O)OC)cc2)cc1	-3	-1	17	-1	-4	1
O=C(NC1CC2CCCC(C1)N2Cc1ccccc1)c1cccc(F)c1 (stereo not drawn)	-1	-22	84*	-9	-80	0
Cc1c(Cl)cccc1N1C(=O)CC(N(O)c2ccccc2)C1=O (stereo not drawn)	6	7	0	3	55*	1
Cn1c(NCCO)nc2c(c1=O)C1(CCCCC1)Cc1ccccc1-2	-6	-8	68*	-1	-15	2
OCC1CCN(CCCOCCc2ccccc2)CC1	.	.	.	-16	.	.
CCCCC1c2cc(c(O)cc2O)C(CCCC)c2cc(c(O)cc2O)C(CCCC)c2cc(c(O)cc2O)C(CCCC)c2cc1c(O)cc2O (stereo not drawn)	.	.	.	0	.	.
Cc1nc(-c2ccc(F)cc2)c(CC(=O)N2CCN(S(=O)(=O)c3cccc(Cl)c3)CC2)s1	-1	-2	34*	-4	-10	-1
NC[C@H]1O[C@H](O[C@H]2[C@H](O)[C@@H](O[C@H]3O[C@H](CO)[C@@H](O)[C@H](N)[C@H]3O)[C@H](N)C[C@@H]2N)[C@H](N)C[C@@H]1O	-2	-4	37*	-4	6	2
COc1ccc(N(CC(=O)NC2CCCC2)C(=O)c2ccc(N3CCCCC3)nc2)cc1	0	9	4	-2	9	0
SMILES	D2 ag-1	D2 PAM-1	D2 antag	LDHA block	D2 PAM-2	D2 ag-2
CCCCNC(=O)CN1CCN(Cc2ccc3cc(OC)ccc3c2)CC1	-10	-13	-7	-33*	-17	0
COC(=O)c1ccc(NC(=O)c2cccc(N3C(=O)C4C5C=CC(C6CC56)C4C3=O)c2)cc1 (stereo not drawn)	-1	15	8	-5	4	0
Cc1ccc(CNC(=O)c2ccc(N3CCOCC3)c(NC(=O)Nc3cc(F)ccc3F)c2)cc1	.	.	.	10	.	.
O=C(O)C(c1c[nH]c2cc(F)ccc12)N1CCN(CCNc2cc(=O)oc3ccccc23)CC1 (stereo not drawn)	.	.	.	-2	.	.
Cc1ccc2oc(C(=O)Nc3ccc4c(c3)NC(=O)C(C)O4)cc(=O)c2c1 (stereo not drawn)	.	.	.	-5	.	.
Cc1ccc2c(C(=O)O)cc(-c3cccs3)nc2c1C	.	.	.	-14	.	.
CCc1nc2nc(C)c(NS(=O)(=O)c3cccs3)c(=O)n2[nH]1	-4	51*	0	0	-8	-2
CC(=O)NC/C(C)=N\Nc1ccc([N+](=O)[O-])cc1	-1	1	3	-8	-1	3
COc1cc(NC(=S)NCc2cccnc2)cc(OC)c1	-1	-3	1	-3	-3	0
CCCCCN1CC(O)=C(c2nc3ccccc3[nH]2)C1=N	-8	-2	39*	-5	-6	2
COc1ccc2ccccc2c1/C=N\NC(=O)c1ccc(C)s1	-3	-20	40*	-6	-37	0
COc1ccc(N2CCN(C(=O)CCc3c[nH]c4ccccc34)CC2)cc1	5	1	19	4	-1	2
CCOc1ccccc1N1CCN(Cc2cn[nH]c2-c2ccc(F)cc2)CC1	-2	-22	81*	-2	-4	22
COc1ccccc1/C=C/C(=O)NCCC1=CCCCC1	-5	-24	35*	-8	-15	-1
Cc1ccc(C(NC(=O)CSc2nnnn2C)c2cccs2)cc1 (stereo not drawn)	.	.	.	-15	.	.
Cc1cc(CN2CCC(n3nccc3NC(=O)c3ccccc3Cl)CC2)cc(C)c1O	-3	-19	55*	-1	-20	1
Brc1cccc(-c2nc3cc4c(cc3[nH]2)OCCO4)c1	.	.	.	-1	.	.
C[C@H]1CCC(=O)N(CCSc2ccc(Br)cc2)CC1	-3	-8	-19	2	-6	0
CCOC(=O)N1CCC(NC(=O)CN2C(=O)CSc3ncccc32)CC1	-4	8	4	-5	-5	2
S=C(Nc1ccccc1Cl)NC1CCN(Cc2ccccc2)CC1	1	-24	85*	-6	-38	0
C=CCn1c(SCC(=O)Nc2cc(C)on2)nc2sc(CC)cc2c1=O	-3	18	-14	-1	-4	-1
O=C(CC1CCCCC1)Nc1ccc(-c2ccc3nncn3n2)cc1	-2	43*	11	-6	-2	0
Cc1[nH]n2c(=O)c3c(nc2c1-c1ccccc1)CCC3	-1	-19	36*	-2	-32	0
CCCC(=O)Nc1ccc2oc(-c3cncc(Br)c3)nc2c1	-1	8	39*	-1	-3	0
Cc1onc(-c2ccccc2)c1C(=O)Nc1nnc(COc2ccc(Cl)cc2)s1	0	.	39*	1	?	1
